# Test results published in PubChem BioAssay (NCI).
# About 79,000 compounds went through this panel and 15% of them were active in at least one assay; those are over-represented in the sample as a whole. Unmarked numbers belong to inactive results. The source made the active and inactive calls. Rule as the data show it: active = growth inhibition above about 70%; inactive = the rest.
# Assay: NCI Yeast Anticancer Drug Screen. Data for the mlh1 rad18 strain (AID 175)
# Settings: S. cerevisiae mlh1 rad18 strain growth inhibition; at 50.0 µM; hits give high values
# Procedure, shortened: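 Steps: expose repair-defective yeast to compound; measure growth; express inhibition against vehicle-treated controls.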
row,SMILES,growth inhibition
1,CCC/C(Cl)=N\OC(=O)Nc1cccc(C(F)(F)F)c1,83.7% (active)
2,[O-][n+]1c2ccc(O)cc2nc2ccc(Cl)cc21,86.8% (active)
3,Clc1ccccc1C1OC1c1ccccc1Cl (stereo not given),5%
4,c1ccc2c(c1)c1ncccc1c1nccnc21,33.9%
5,CC(=O)Nc1ccc2c(c1)C(=Nc1ccc(C(=O)O)cc1)c1ccccc1-2,91.1% (active)
6,COc1ccc(OC)c2cc3ccccc3cc12,70.2% (active)
7,COc1cc(C2c3cc4c(cc3OC(NNc3ccccc3)C2C)OCO4)cc(OC)c1OC (stereo not given),77% (active)
8,O=C1c2cc([N+](=O)[O-])ccc2-c2cccc(F)c21,82.5% (active)
9,CCCCCCCCCCCC(=O)N(C)C,91% (active)
10,CCCCCCCCCCCC1=C(O)C(=O)C=C(O)C1=O,72.3% (active)
11,Cc1ccc(CSC(N)=Nc2ccccc2)cc1C,42%
12,CCCCCCCCCCC1CCC(=O)O1 (stereo not given),92.2% (active)
13,O=[N+]([O-])c1cc(CCl)ccc1CCl,99% (active)
14,Nc1ccc2c(c1)C(=O)c1cccc(N)c1C2=O,72.5% (active)
15,CCCCCCCCCCNC(=O)OCC,95% (active)
16,CC1=C(C)Cc2c(O)ccc(O)c2C1,93.2% (active)
17,COc1ccc2c(c1)C(=O)c1ccccc1C2,15.6%
18,CCC(=O)OCCn1c2nc(=O)[nH]c(=O)c-2nc2cc(C)c(C)cc21,21.1%
19,O=C(OCCN1CCCCCC1)C(c1ccsc1)C1CCCCC1 (stereo not given),79.4% (active)
20,Oc1c(Br)cc(Br)cc1C1CCCCC1,87.1% (active)

row,SMILES,growth inhibition
1,CC1(C)[C@@H]2CC[C@]1(C)[C@H](OC(=O)CSC#N)C2,98.8% (active)
2,S=C(N/N=C(/c1ccccc1)c1ccccn1)N1CCCCCC1,86.2% (active)
3,Cc1ccc2[nH]c3c(C)c4cc[n+](C)cc4c(C)c3c2c1,-26.9%
4,CNC(=O)OCc1c(COC(=O)NC)c(-c2ccc(-c3ccccc3)cc2)n(C)c1C,58.8%
5,COc1ccccc1/C=C1\Sc2scc(-c3cccc([N+](=O)[O-])c3)[n+]2C1=O,89.2% (active)
6,O=[N+]([O-])c1ccc2c(c1)C(N1CCN(CCO)CC1)Cc1ccc(F)cc1S2 (stereo not given),44.4%
7,Cc1ccc(CCC2=CCCc3c2ccc2ccccc32)cc1,16.9%
8,O=[N+]([O-])c1cccc2nccc(NCCCO)c12,32.9%
9,Cc1ccc(-n2cc(-c3ccc(Cl)cc3)c(C#N)c2N)cc1,78.3% (active)
10,Cc1ccc(S/N=C\c2ccccc2O)cc1,94.3% (active)
11,O=C(O)C1OC1(c1cccc(Cl)c1)c1ccccc1Cl (stereo not given),90.5% (active)
12,NC(=S)N/N=C\c1nccc2ccccc12,98.4% (active)
13,Clc1cccc(C(Nc2nncs2)Nc2nncs2)c1Cl,55.3%
14,O=C(OCC=C1CCCC1)c1cc([N+](=O)[O-])cc([N+](=O)[O-])c1,23.6%
15,O=C(Nc1ccccc1)C(=O)C(C(=O)c1ccccc1)C(c1ccccc1)c1ccccc1 (stereo not given),79.8% (active)
16,N#CN1C2CCC1CC(=O)C2,62.1%
17,COc1ccccc1C(=O)OCC1CCCN2CCCCC12 (stereo not given),90.3% (active)
18,CCNc1nnc(CSc2nc(-c3ccccc3)c(-c3ccccc3)[nH]2)s1,86.3% (active)
19,O=C1c2ccccc2-c2n[nH]c3cccc1c23,81.1% (active)

# Assay: NCI Yeast Anticancer Drug Screen. Data for the rad18 strain (AID 177)
# Settings: S. cerevisiae rad18 mutant growth inhibition; at 1.2 µM; hits give high values
# Procedure, shortened: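 Measured value is growth inhibition of a yeast strain bearing a DNA repair alteration, referenced to vehicle-treated cells.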
row,SMILES,growth inhibition [%]
1,CCC/C(Cl)=N\OC(=O)Nc1cccc(C(F)(F)F)c1,-7
2,Clc1ccccc1C1OC1c1ccccc1Cl (stereo not given),-59
3,c1ccc2c(c1)c1ncccc1c1nccnc21,-10
4,COc1ccc(OC)c2cc3ccccc3cc12,5
5,COc1cc(C2c3cc4c(cc3OC(NNc3ccccc3)C2C)OCO4)cc(OC)c1OC (stereo not given),52
6,CCCCCCCCCCCC1=C(O)C(=O)C=C(O)C1=O,-9
7,CCCCCCCCCCC1CCC(=O)O1 (stereo not given),-1
8,O=[N+]([O-])c1cc(CCl)ccc1CCl,32
9,CCCCCCCCCCNC(=O)OCC,0
10,COc1ccc2c(c1)C(=O)c1ccccc1C2,-2
11,CCC(=O)OCCn1c2nc(=O)[nH]c(=O)c-2nc2cc(C)c(C)cc21,-3
12,Oc1c(Br)cc(Br)cc1C1CCCCC1,-16
13,S=C(N/N=C(/c1ccccc1)c1ccccn1)N1CCCCCC1,8
14,CNC(=O)OCc1c(COC(=O)NC)c(-c2ccc(-c3ccccc3)cc2)n(C)c1C,-25
15,COc1ccccc1/C=C1\Sc2scc(-c3cccc([N+](=O)[O-])c3)[n+]2C1=O,14
16,O=[N+]([O-])c1ccc2c(c1)C(N1CCN(CCO)CC1)Cc1ccc(F)cc1S2 (stereo not given),-3
17,Cc1ccc(CCC2=CCCc3c2ccc2ccccc32)cc1,-4
18,O=C(O)C1OC1(c1cccc(Cl)c1)c1ccccc1Cl (stereo not given),-6
19,NC(=S)N/N=C\c1nccc2ccccc12,-1
20,Clc1cccc(C(Nc2nncs2)Nc2nncs2)c1Cl,-4
21,O=C(OCC=C1CCCC1)c1cc([N+](=O)[O-])cc([N+](=O)[O-])c1,-2
22,O=C(Nc1ccccc1)C(=O)C(C(=O)c1ccccc1)C(c1ccccc1)c1ccccc1 (stereo not given),7
23,N#CN1C2CCC1CC(=O)C2,-10
24,COc1ccccc1C(=O)OCC1CCCN2CCCCC12 (stereo not given),-5
25,CCNc1nnc(CSc2nc(-c3ccccc3)c(-c3ccccc3)[nH]2)s1,12
26,O=C1c2ccccc2-c2n[nH]c3cccc1c23,-49
